Measured values: PubChem BioAssay (NCI)
Compounds without any hit were thinned out: in the full panel of roughly 83,000, 20% have a hit.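 Each cell line was grown in a 96-well plate and treated with one concentration of compound for 48 hours. Values below 10 were considered active.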 Unmarked numbers belong to inactive results. The source made the active and inactive calls.

Key:
Assay in all cases: NCI-60 one-dose screen, 48 h (100 = growth as untreated, 0 = no growth, -100 = all killed)
Conditions in all cases: 10 µM unless noted
[1] = test system: NCI-H23 lung
[2] = test system: NCI-H226 lung
[3] = test system: NCI-H322M lung
[4] = test system: HOP-62 NSCLC
[5] = test system: NCI-H460 lung
[6] = test system: HOP-92 NSCLC
[7] = test system: NCI-H522 lung
[8] = test system: A549/ATCC NSCLC
[9] = test system: 786-0 renal
[10] = test system: COLO 205 colon
[11] = test system: DU-145 prostate
[12] = test system: K-562 leukemia
[13] = test system: MALME-3M melanoma
[14] = test system: MDA-MB-231 breast
[15] = test system: RXF 393 renal
[16] = test system: SF-268 CNS
[17] = test system: SF-295 CNS
[18] = test system: SF-539 CNS
[19] = test system: UACC-257 melanoma
[20] = test system: M14 melanoma

| SMILES | growth [1] [%] | growth [2] [%] | growth [3] [%] | growth [4] [%] | growth [5] | growth [6] | growth [7] | growth [8] [%] | growth [9] [%] | growth [10] | growth [11] | growth [12] | growth [13] [%] | growth [14] [%] | growth [15] | growth [16] [%] | growth [17] [%] | growth [18] | growth [19] [%] | growth [20] [%] |
| --- | --- | --- | --- | --- | --- | --- | --- | --- | --- | --- | --- | --- | --- | --- | --- | --- | --- | --- | --- | --- |
| O=S(=O)(Nc1cc(Br)c(O)c2ccccc12)c1ccc(F)cc1 | 53.1 | 97.5 | 94.9 | 103 | 103% | 47.1% | 77.3% | 102 | 111 | 93.2% | 81.2% | 28.7% | 62.2 | 10.7 | 102% | 79.4 | 95 | 85.1% | 63.4 | 96.7 |
| CC(C)(C)c1cc(-c2nc3ccc(N4CCN(S(C)(=O)=O)CC4)cc3[nH]2)cc(C(C)(C)C)c1O | 96.2 | 91.9 | 100 | 76.7 | 90.6% | 85.6% | 78.1% | 83.4 | 101 | 101% | 99.1% | 78.4% | 82.4 | 104 | 92.6% | 93.1 | 91.1 | 86.5% | 98.9 | 98.3 |
| O=C(Cn1cc(CN2CCCCCC2)nn1)Nc1ccc2c(ccn2Cc2ccccc2)c1 | 96.4 | 81.5 | 94.8 | 80.6 | 102% | 64% | 86.9% | 92.3 | 87.8 | 88.9% | 101% | 79.5% | 91.1 | 86 | 91.4% | 93.6 | 99.6 | 92.6% | 101 | 94.1 |
| C#CCOc1cccc(Nc2ncnc3c(NC(=O)C=C)cccc23)c1 | 38.9 | 52 | 54.9 | 39 | 12.8% | 9.26% (active) | -5.23% (active) | 27.5 | 14 | 26.3% | -1.57% (active) | 5% (active) | 31.3 | 26.3 | -3.19% (active) | 20.7 | 53.6 | 5.67% (active) | 33 | 19.9 |
| Cn1c(=O)c2c(nc(NC3=NS(=O)(=O)c4ccccc43)n2CC(=O)N2CCc3ccccc32)n(C)c1=O | 87.2 | 98.8 | 100 | 94.4 | 100% | 109% | 97.5% | 99.3 | 97.3 | 101% | 106% | 114% | 103 | 94.3 | 92.7% | 97.5 | 105 | 98.1% | 94.9 | 89.1 |
| Cc1cccnc1NC(=S)Nc1ncccc1C | 99.2 | 100 | 107 | 109 | 107% | 109% | 88.9% | 110 | 90.1 | 116% | 113% | 65.3% | 113 | 112 | 92.3% | 108 | 81.2 | 107% | 116 | 102 |
| CCN1C(=O)N(CC)C2C1NN=c1s/c(=C\c3cccc([N+](=O)[O-])c3)c(=O)n12 (stereo not given) | 36.4 | 58.2 | 45.5 | 40 | 5.14% (active) | 55.2% | -4.92% (active) | 20.2 | 25 | 1.16% (active) | 8.55% (active) | 10.5% | 47.4 | 12.4 | 31.4% | 54 | 15 | -4.28% (active) | 59.7 | 12.2 |
